Where “and” joins values, the source holds several entries; their conditions need not be identical. Equal entries are not always repeated. Calls of active or inactive are those of the source.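 Rule for the calls: active = fluorescence slope higher than the sample average by over 3 SD (cut at about -0.22 in these data, passing the limit was not always enough); inactive = the rest.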
Target: Voltage-gated potassium channel subunit beta-2 (Rattus norvegicus) (UniProt P62483)
Test: inhibitors of rat Kvbeta2 reductase activity – biochemical, NADPH fluorescence, primary screen (AID 622);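 note: slope of raw intensity against log time taken from 70 to 1610 s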
Conditions: recombinant KvBeta, 4-cyanobenzaldehyde reduction, at 10 µM, stronger effect = higher value

Sequence of Voltage-gated potassium channel subunit beta-2 (Rattus norvegicus) (P62483 whole entry, looked up): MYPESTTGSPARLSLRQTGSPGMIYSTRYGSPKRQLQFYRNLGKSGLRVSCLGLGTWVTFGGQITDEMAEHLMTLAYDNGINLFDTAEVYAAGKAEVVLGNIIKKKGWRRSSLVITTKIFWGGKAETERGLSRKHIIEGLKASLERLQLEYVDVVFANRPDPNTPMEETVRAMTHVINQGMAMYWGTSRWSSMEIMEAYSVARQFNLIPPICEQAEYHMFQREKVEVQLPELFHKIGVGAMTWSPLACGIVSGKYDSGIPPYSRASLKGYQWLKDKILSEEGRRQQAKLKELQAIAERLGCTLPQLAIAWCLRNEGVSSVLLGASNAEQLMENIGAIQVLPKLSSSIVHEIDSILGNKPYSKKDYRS

Fluorescence slope, inactive:
N#CC1=C(N)N(c2ccccc2)C(c2ccccc2)C1(C#N)C#N (configuration not stated) -0.346
CC(C)NCC(O)COc1cccc2[nH]ccc12 (configuration not stated) -0.46
COCc1cc(=O)[nH]c(Nc2nc3ccccc3o2)n1 -0.469
O=C(O)c1cc(=O)cc(C(=O)O)[nH]1 -0.603
Cc1cc(C)n(S(=O)(=O)Cc2ccccc2)n1 -0.531
Cn1c(Cl)cnc1C1CC(=O)c2cc(Cl)ccc2O1 (configuration not stated) -0.562
CCOC(=O)CC(C#N)c1cn(C)c2ccccc12 (configuration not stated) -0.46
CCCC(=O)Nc1ccc(OCC(O)CNC(C)C)c(C(C)=O)c1 (configuration not stated) -0.492
CC1(C)SC2[C@H](NC(=O)C(NC(=O)N3CCNC3=O)c3ccccc3)C(=O)N2C1C(=O)O (some centres not stated) -0.461
CCOC(=O)C1=C(CSc2nc(C)cc(C)c2C#N)OC(N)=C(C#N)C1c1cccs1 (configuration not stated) -0.493
Cc1ccc(N(CC2=NCCN2)c2cccc(O)c2)cc1 -0.452 and -0.478
Cc1cc(NS(=O)(=O)c2ccc(N)cc2)no1 -0.445
O=c1cc(NCc2ccccc2)nc2n1CCCS2 -0.506
COc1ccc2c(C)nc(Nc3nc(C)cc(C)n3)nc2c1 -0.534
Fc1cc(F)c(F)c(SCCc2ccncc2)c1F -0.422
CN1CCN(C2=Nc3ccccc3Oc3ccc(Cl)cc32)CC1 -0.437
Cc1cnc(NC(=O)C2=C(O)c3ccccc3S(=O)(=O)N2C)s1 -0.427

Source: PubChem BioAssay
